High-throughput results: PubChem, several laboratories
An excerpt weighted towards active compounds, which were near 1.8% of everything screened.
PrPC surface inh – inhibitors of human cell surface prion protein PrPC, primary screen, cell-based, TR-FRET; actives 0.43% (n = 370,000); inhibition, % at 13.8 µM; TR-FRET read-out; Major prion protein (Homo sapiens), P04156; in the data active means inhibition above about 24%; further: 0% = median of the test wells and 100% = reference compound wells
MazEF act – activators of E. coli MazEF toxin-antitoxin RNase, primary screen, biochemical, fluorescence, uHTS; AID 504720, 2011; actives 0.32% (n = 350,000); activation, % at 20 µM; FAM/BHQ RNA-DNA oligo cleavage fluorescence, 5 h; in the data active means activation above about 50%
Target sequence (P0AE70 whole entry, looked up): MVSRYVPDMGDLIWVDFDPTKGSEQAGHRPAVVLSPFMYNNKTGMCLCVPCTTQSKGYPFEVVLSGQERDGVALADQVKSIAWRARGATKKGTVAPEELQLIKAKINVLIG
PfHsp40 yeast – rescue of yeast from PfHsp40 toxicity, primary screen, S. cerevisiae, ATP luminescence; S. cerevisiae expressing PfHsp40, growth rescue; growth rescue, % at 12.5 µM; actives 0.68% (n = 340,000); AID 504582, 2011; in the data active means growth rescue above about 28%, passing the limit was not always enough;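 further: yeast W303a lacking pdr1 and pdr3 grown in galactose medium; growth measured after three days at 30 °C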
PriA SSB inh – inhibitors of Klebsiella pneumoniae PriA binding to SSB C-terminal tail, primary screen, biochemical, AlphaScreen. PriA–SSB C-terminal tail interaction (Klebsiella pneumoniae). AlphaScreen SSBct-PriA binding, biotinylated peptide. inhibition, % at 33 µM. actives 0.6% (n = 430,000); in the data active means inhibition mostly above about 37%, no sharp cut-off; inactive means mostly below about 20%;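 further: plate controls were negative control peptide for no effect and reference peptide for full effect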
PrP 5UTR inh – inhibition of PrP 5' UTR reporter expression | cell-based PrP 5' UTR mRNA reporter, plate reader | inhibition, % (test concentration not listed) | actives 0.35% (n = 340,000) | AID 488862, 2010; in the data active means inhibition above about 52%; further: 0 = median of the neutral control wells
* marks the source's active call; other numbers are inactive results; x = no result given; + = active, no number; ! = not confirmed by another sample.

SMILES	PrPC surface inh	MazEF act	PfHsp40 yeast	PriA SSB inh	PrP 5UTR inh
O=C(N/N=C/c1c(O)n(-c2ccccc2Cl)c(=O)c2ccccc12)c1cccnc1	-1.6	-40.2	97.9*	x	-0.4
COc1ccc(C[C@H]2CN3C(=NC[C@@H]3Cc3ccc(O)cc3)N2CCNC(=O)c2ccc(C)c(Br)c2)cc1	-2.5	-22.0	3.2	41.8*	-7.8
Clc1ccc(C2=NCCN2)cc1	-8.8	4.4	221.0*	-2.0	-8.0
COc1ccccc1CNC(=O)CCNS(=O)(=O)c1ccc2[nH]c(=O)oc2c1	2.0	1.2	-1.1	2.5	-16.8
COc1ccc(N2CCN(C(=O)c3c(Cl)cnn3C)CC2)cc1	6.1	2.2	-0.1	-11.4	-7.8
CCS(=O)(=O)N1CCc2ccc(NS(=O)(=O)c3ccc(C)s3)cc2C1	x	x	x	-4.0	x
Cc1cc(/C=N/n2c(COc3ccccc3C)nc3ccccc3c2=O)c(O)c([N+](=O)[O-])c1	1.0	-0.6	56.8*	x	-19.0
COc1cc2c(cc1NC(=O)C(C)Sc1ccc(NC(C)=O)cc1)oc1ccccc12 (centres undefined)	22.3	-8.5	33.2*	2.9	-11.5
O=C(COC(=O)c1ccccc1C(=O)c1ccccc1)Nc1ccc(SC(F)F)cc1	1.4	1.3	94.2*	1.5	-11.8
CCOc1ccc(CC(=O)N2CCN(c3ccc(N4CCOCC4)nn3)CC2)cc1OCC	-0.7	-13.6	-0.2	54.5*	-8.9
CCOC(=O)CSc1nc2ccc(C)cc2cc1C#N	-6.1	296.5*	-0.5	-15.4	-140.9
O=C(N/N=C1/CC2CCC1C2)c1cc2ccccc2cc1O (centres undefined)	-3.6	-3.0	33.3*	x	-10.8
COC(=O)[C@]1(CNC(=O)NCCc2ccc(OC)c(OC)c2)CC(=O)N(C)[C@@H]1c1ccccc1	1.5	x	x	x	x
S=C(SCc1nc(-c2ccc(Cl)cc2)no1)N1CCSCC1	-5.2	x	x	x	x
CCOC(=O)C1CCCN(c2c(NCCc3cccc(C)c3)c(=O)c2=O)C1 (centres undefined)	10.5	6.0	-1.0	-14.6	-26.8
CC(C)CCNC(=S)Nc1ccc([N+](=O)[O-])cc1	-2.2	1.7	127.6*	6.1	-25.5
CC(=O)Nn1cc2c(c1-c1ccccc1)c(=O)n(C)c(=O)n2C	-1.5	1.3	-1.4	-16.4	-0.9
COc1ccc(-c2sc3ccc(OC)cc3c2C#Cc2cncn2C)cc1	-4.0	4.0	-0.8	-4.0	10.0
O=[N+]([O-])c1ccccc1Nc1ccccc1	-9.2	3.4	-0.8	69.9*	-21.3
Cc1cnc(N)c2c(=O)oc3ccccc3c12	0.8	5.9	1.8	-11.5	-23.8
CC(C)Nc1nc(-c2ccccn2)nnc1-c1ccccc1	x	x	x	154.5*	x
CC(C)COc1ccc(S(=O)(=O)n2cc(F)c(=O)[nH]c2=O)cc1	7.2	4.1	35.7*	0.2	-3.3
COCCCn1c(NS(=O)(=O)c2ccc(C)cc2)c(S(=O)(=O)c2ccc(C)cc2)c2nc3ccccc3nc21	x	x	x	59.2*	x
CCOC(=O)c1cnn(-c2cc(C)cc(C)c2)c1N	-0.7	14.3	3.4	-9.2	-38.0
CCCCNC(=O)c1ccc2nc(N)sc2c1	x	x	x	52.2	x
SMILES	PrPC surface inh	MazEF act	PfHsp40 yeast	PriA SSB inh	PrP 5UTR inh
O=C(O)CSc1c(-c2ccccc2)[nH]c2ccccc12	0.5	2.2	-0.7	15.9	-3.3
O=C(Nc1cccc(C(=O)O)c1)/C(=C\c1ccc2c(c1)OCO2)NC(=O)c1ccccc1	1.6	-11.7	-1.3	-9.6	-17.7
CCCCN=C1NN=C(c2ccc3c(c2)OCCO3)CS1	4.0	5.4	1.8	27.4	-3.8
COc1ccc(Oc2coc3cc(OC(=O)/C=C/c4ccccc4)ccc3c2=O)cc1	-3.6	2.2	95.0*	-7.2	-9.6
CC(C)N1C(=O)C2(OCCCO2)c2cc(Br)ccc21	-6.2	-9.6	0.4	-16.5	-19.8
O=c1oc(CCO)cc2ccccc12	-1.1	6.3	-0.2	-14.7	7.4
COc1ccc(N(CC2CO2)S(=O)(=O)c2ccc(C)cc2)cc1 (centres undefined)	5.8	5.4	0.7	1.4	5.5
CC(Nc1cc(N2CCNCC2)ccc1[N+](=O)[O-])c1ccccc1 (centres undefined)	-1.4	11.1	-1.2	12.7	-7.9
COc1ccccc1NC(=O)CSc1nc2nc(C)cc(C)c2c(=O)[nH]1	-5.1	51.0*	0.7	-5.0	-18.4
Cn1c(N)c(C(C[N+](=O)[O-])c2c(F)cccc2Cl)c(=O)n(C)c1=O (centres undefined)	1.4	16.0	-1.1	0.1	-10.6
Cc1ccc(S(=O)(=O)Nc2ccccc2C(=O)Nc2nc(-c3cccs3)cs2)cc1	x	x	x	-1.0	x
O=[N+]([O-])c1cc2c(cc1C=Nc1ccccc1)OCO2	x	7.0	0.1	19.2	-4.5
O=C(NCc1cccnc1)NC(=O)c1ccccc1	x	x	x	4.0	x
Cc1cc(Nc2ccccc2)nn1C(=O)c1ccccc1	-6.1	4.2	238.5*	-53.1	-19.4
CCOc1ccc(S(=O)(=O)N2CCC(C(=O)NCc3cccnc3)CC2)cc1Cl	3.5	3.6	0.6	-11.3	1.4
O=C1NC[C@H](Cc2ccccc2)N(CCc2cc(C(F)(F)F)cc(C(F)(F)F)c2)C1=O	2.0	x	x	x	x
Nc1c(C(=O)NCCC2=CCCCC2)c2nc3ccccc3nc2n1/N=C\c1ccccn1	x	x	x	4.0	x
Cn1c(=O)n(C)c2cc(NS(=O)(=O)c3ccc4c(c3)CCCC4)ccc21	12.8	6.5	1.0	0.2	-8.3
Cn1cccc1C=NNC(=O)C1COc2ccc(C(C)(C)C)cc2O1 (centres undefined)	x	x	x	38.9*	x
COc1ccc(CN2CCC(CNC(=O)NC3CCCCC3)CC2)cc1	-13.8	6.5	1.8	-18.0	-34.1
CC12CCC(O)CC1=CCC1C2CCC2(C)C3=NN=CC3CC12 (centres undefined)	-4.3	0.7	85.5*	-0.5	-14.2
Cc1c(Cl)cccc1NC(=S)NCCC(c1ccccc1)c1ccccc1	14.8	-1.4	54.4*	-1.1	-9.7
COc1ccc(NC(=S)Nc2ccc3nccnc3c2)cc1	-26.6	1.1	0.7	77.3*	-39.9
N#Cc1c(N=Cc2cccs2)sc2c1CCCC2	x	x	x	38.0*	x
Nc1nc(-c2ccccn2)nc(N)c1Cc1ccccc1F	7.0	7.3	-2.0	94.8*	-55.2
SMILES	PrPC surface inh	MazEF act	PfHsp40 yeast	PriA SSB inh	PrP 5UTR inh
CCOC(=O)CC(C)(C)C(C)=NNc1ccc([N+](=O)[O-])cc1[N+](=O)[O-]	x	x	x	44.0*	x
Clc1ccccc1-c1nc(-c2ccccc2)n[nH]1	0.6	-2.3	0.7	-2.1	-72.3
COc1ccc(C)cc1Nc1n[n+](-c2ccccc2)c(-c2c(Cl)cccc2Cl)s1	-1.5	6.0	x	38.8*	x
COc1cc2[nH]c(=S)nc(NCC3CCCO3)c2cc1OC (centres undefined)	2.0	8.0	-1.6	-4.8	-16.8
COC(=O)c1cc(CNC(=O)c2ccc(O)c(Cl)c2)ccc1OC	-3.1	-6.6	-0.8	-1.8	-1.0
CC(=O)Nc1cccc(-c2cc(-c3c(Cl)cccc3Cl)no2)c1	13.0	2.9	356.9*	-2.2	-0.1
